ChEMBL document CHEMBL4296182, “CO-ADD screening of NIH NCI Diversity Set V”
For part of these data: Entries with a potency or affinity are not part of this list.

Assays:
[1] = system: Staphylococcus aureus; experiment: Antibacterial activity against Staphylococcus aureus MRSA ATCC 43300 (CO-ADD:GP_020); MIC in CAMBH media using NBS plates, by Resazurin F(560/590); type: functional; conditions: Concentration 20 uM, ASSAY_TEST Inhibition of Bacterial Growth, detection method Resazurin, Fluorescence (ex560/em590), MEDIA CAMHB, plate type 384well, CORNING #3640, time 18 hr
[2] = system: Acinetobacter baumannii; experiment: Antibacterial activity against Acinetobacter baumannii ATCC 19606 (CO-ADD:GN_034); MIC in CAMBH media using NBS plates, by Resazurin F(560/590); type: functional; conditions: Concentration 20 uM, ASSAY_TEST Inhibition of Bacterial Growth, detection method Resazurin, Fluorescence (ex560/em590), MEDIA CAMHB, plate type 384well, CORNING #3640, time 18 hr
[3] = system: Escherichia coli; experiment: Antibacterial activity against Escherichia coli ATCC 25922 (CO-ADD:GN_001); MIC in CAMBH media using NBS plates, by Resazurin F(560/590); type: functional; conditions: Concentration 20 uM, ASSAY_TEST Inhibition of Bacterial Growth, detection method Resazurin, Fluorescence (ex560/em590), MEDIA CAMHB, plate type 384well, CORNING #3640, time 18 hr
[4] = system: Klebsiella pneumoniae; conditions: Concentration 20 uM; ASSAY_TEST Inhibition of Bacterial Growth; detection method Absorption (OD600); MEDIA CAMHB; plate type 384well; NBS; CORNING #3640; time 18 hr
[5] = system: Candida albicans; conditions: 20 µM
[6] = system: Cryptococcus neoformans; conditions: Concentration 20 uM; ASSAY_TEST Inhibition of Fungal Growth; detection method Resazurin; Absorption (OD600-OD570); plate type 384well; NBS; CORNING #3640

SMILES	Inhibition [1] [%]	Inhibition [2] [%]	Inhibition [3] [%]	Inhibition [4] [%]	Inhibition [5] [%]	Inhibition [6] [%]
CC1=C(C(N)=O)S(=O)(=O)c2ccccc21	7.64	-12.26	14.02	8.77	2.88	-16.62
O=C1Nc2ccccc2C1(c1ccc(O)cc1)c1ccc(O)cc1 [OXYPHENISATINE]	24.64	-10.84	13.68	5.85	2.96	-4.24
CCCCCC(=O)N1CCCC1	12.42	-13.64	4.47	10.8	0.29	-1.54
O=C(O)c1ccc2c(c1Nc1ccccc1)C(=O)c1ccccc1C2=O	9.32	-23.2	18.5	7	1.26	-10.37
Cc1c([N+](=O)[O-])oc2c1C(=O)NCCC2	15.45	5.11	5.84	9.17	2.94	-11.37
O=C(OCC1CCC=CO1)C1CCC=CO1 (centres undefined)	6.99	-10.56	3.07	7.72	0.31	-9.47
COC(=O)c1cc2c(n1S(=O)(=O)c1ccc(C)cc1)C(=O)C(=O)c1[nH]cc(C(=O)OCc3ccccc3)c1-2	12.8	-9.93	4.92	10.02	-2.87	-5.89
CCn1c2ccccc2c2cc(NC(=O)Nc3ccc([N+](=O)[O-])cc3C)ccc21	15.43	8.35	6.19	0.72	18.4	0.49
c1ccc(-c2cc3ccccc3[nH]2)cc1 [2-PHENYL-1H-INDOLE]	0.91	-19.68	16.97	15.65	3.85	-3.77
CSc1nc(S)c2[nH]c(S)nc2n1	13.61	-13.83	6.32	11	6.49	2.53
O=C(O)/C=C\C(=O)Nc1nccs1	6.29	-13.11	4.99	25.17	0.91	-1.21
O=c1cc(-c2ccccc2)[nH]c2cc(-c3ccco3)nn12	0.84	-12.67	11.9	14.24	-0.13	-17.18
OCC(O)C1OCOC(C(O)CO)C1O (centres undefined)	14.61	-8.42	9.4	8.21	0.45	-5.49
Oc1ccc(/N=N/c2nccs2)c(O)c1	-2.42	12.54	-3.78	17.07	29.2	2.7
COc1cc(O)c(C(=O)/C=C/c2ccccc2)c(OC)c1 [FLAVOKAWAIN B]	9.23	7.33	2.45	12.32	6.59	-7.74
OCC1(CO)COC2(CCCC2)N1	5.01	0.7	4.05	19.67	-1.93	-8.24
O=C(Nc1ccc(Cl)c(Cl)c1)c1ccc(Cl)c(Cl)c1	18.37	5.32	2.55	6.19	-2.44	-2.12
CCN(CC)CCN1C(=O)c2cccc3cc(N)cc(c23)C1=O	-0.77	7.97	10.46	12.53	-0.17	-5.58
C#CCCOC(=O)Nc1ccccc1	2.35	-10.74	7.7	4.67	2.19	-13.66
OC(COc1ccccc1)CN1CCN(c2ccccc2)CC1 (centres undefined)	6.47	-11.62	3.6	14.06	0.81	-11.95
Cc1ccccc1NC(=O)C(=O)Nc1ccccc1C	22.64	-12.42	18.63	-3.39	6.51	7.92
CCOC(=O)/C(C#N)=C/c1cccc(C)c1	35.48	11.54	20.45	6.23	19.3	-0.16
N#Cc1n[nH]c2nc[nH]c(=O)c12	10.72	-7.81	9.33	13.07	0.58	-10.99
CCC12CCCN3CCc4c(n(c5ccccc45)C(O)(C(=O)OC)C1)C32 (centres undefined)	7.39	9.61	2.09	11.45	0.39	5.96
Cc1c(C(C)(C(=O)O)c2c(C)n(C)c3ccccc23)c2ccccc2n1C	11.46	7.57	2.78	3.48	9.04	-5.48

SMILES	Inhibition [1] [%]	Inhibition [2] [%]	Inhibition [3] [%]	Inhibition [4] [%]	Inhibition [5] [%]	Inhibition [6] [%]
O=C(Nc1ccc(F)cc1)OCCOc1ccc(Br)cc1	6.52	0.97	-0.96	0.6	2.88	3.63
CCCCSc1cc(C)nc(N)n1	19.18	-7.66	11.54	4.75	1.09	-5.9
CCOc1ccc(Nc2c3ccccc3nc3ccccc23)cc1	-9	-1.21	-17.49	0.35	-0.79	-2.93
CC1=CC(C)(C)N=C(S)N1c1cccc2cc(S(=O)(=O)O)ccc12	-5.5	9.59	-20.55	7.04	8.59	39.69
Cc1ccc(/N=N/c2c(O)c3ccccc3[nH]c2=O)c(S(=O)(=O)N(C)C)c1	12.78	7.24	9.06	6.43	-0.31	-5.24
CO/N=C1/C=C(C)C(=O)C(C)=C1C	4.57	-1.27	14.83	1.18	-2	-4.8
C/C(=N\NC(N)=O)c1ccc(Cl)c(-n2cccc2)c1	16.93	-8.65	6.19	13.36	4.13	-10.07
Oc1ccccc1Nc1ccccn1	8.12	-5.24	13.47	16.23	1.04	-3.55
N#C/C(=C\c1cc(O)c(O)c(O)c1)C(N)=O	-3.49	6.06	5.21	9.86	5.49	-11.36
NC(=O)Cc1ccc2c(c1)[nH]c1ccccc12	5.19	-14.3	7.64	6.47	5.86	-8.43
c1ccn(CCc2ccncc2)c1	10.09	-4.91	7.14	10.92	2.03	-5.95
N#C/C(=C\c1ccc(C#N)cc1)C(=O)c1ccccc1	-10.06	-6.48	6.05	15.1	8.77	-10.85
COc1cc([N+](=O)[O-])ccc1NC(=O)Oc1ccc(NC(C)=O)cc1	1.87	5.68	0.56	4.62	0.51	-16.29
CCn1c(=O)n(C)c2c(=O)n(C)c(=O)n(C)c21	-2	-10.53	11.39	6.07	-0.98	-11.25
NC(=N\c1ccc(N)cc1)/C(N)=N/c1ccc(N)cc1	-1.65	-17.09	7.03	7.69	0.22	-12.28
COC(=O)c1cc(C)nc2c(C)cc3[nH]c4ccccc4c3c12	-3.37	-0.23	-15.24	17.6	8.78	0.02
O=[N+]([O-])c1cccnc1Oc1cccnc1	16.25	-14.38	11.2	9.34	-2.59	-10.27
c1ccc(-c2ccc(-c3nccc4ccccc34)[nH]2)cc1	-4.96	-13.85	6.1	4.74	14	-7.81
Cn1ncc2c(Nc3ccccc3Cl)nc(Cl)nc21	11.91	12.64	1.79	7.78	7.2	-6.78
S=C(Sc1ccc(Cl)cc1)Sc1ccc(Cl)cc1	-6.64	10.03	10.65	7.47	2.15	-8.72
Cc1cccc(NC2=C(C#N)C(=O)NC3(CCCC3)S2)c1	-0.83	-3	-9.49	8.76	11	1.34
Cc1cccc2cc3cccc(C)c3nc12	-5.52	-11.71	-1.48	1.32	0.25	-5.61
CCC(C)(C)c1ccc(Oc2cccc(C(=O)O)c2)cc1	-8.99	14.6	-8.34	17.33	8.87	-6.24
O=C(Nc1ccc(Br)c2ccccc12)c1ccc2ccccc2c1O	0.57	-4.06	-4.98	22.07	4.96	1.39
